# Assay results published in PubChem BioAssay (Tox21).
# Unmarked numbers belong to inactive results. Results filed as inconclusive are left out. Entries that show only a call come without a potency. Activity calls are given as the source filed them. Unless noted, calls come from the whole dose curve; as a rule, active = well fitted curve in the direction sought with a large enough effect in the repeat runs; inconclusive = weak or mixed curves; inactive = no such curve, though single readings can be large; an effect the other way counts as inactive or inconclusive.
# Assays:
# [1] = qHTS assay to identify small molecule antagonists of the constitutive androstane receptor (CAR) signaling pathway - cell viability counter screen (AID 1224837); note: nearly all actives have a fitted effect of over 45% in size; note: potency is the fitted concentration of half-maximal effect
# Outline: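 In quantitative HTS format, compounds at 15 concentrations were applied to HepG2 cells double-transfected with hCAR and CYP2B6-2.2kb under 50 nM CITCO stimulation; live-cell protease activity was read after 23 hr via CellTiter-Fluor.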
# [2] = qHTS assay to identify small molecule antagonists of the estrogen related receptor signaling pathway with the pleiotropic PPARgamma coactivator (PGC) from Tox21 10K library - cell viability counter screen (AID 1224840; active = well fitted cell-killing curve with a large enough effect in the repeat runs, not every such curve was filed as active; note: nearly all actives have a fitted effect of over 40% in size; note: potency is the fitted concentration of half-maximal effect)
# Outline: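 Viability counter screen, PGC/ERR cells: 17.5 h compound exposure at 37 C, CellTiter-Fluor fluorescence endpoint.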
# [3] = target: Thyrotropin receptor (Homo sapiens) (UniProt P16473); test: qHTS assay to identify small molecule agonists of the thyroid stimulating hormone receptor (TSHR) signaling pathway (AID 1224843; calls by dose curve; note: nearly all actives have a fitted effect of over 45% in size)
# Outline: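 A cell-based cAMP HTRF format was run in TSHR-transfected HEK293 cells, 800 per well. Treatment: 30 min, room temperature. Detection: 1 h with labelled cAMP and anti-cAMP cryptate. Concentration-response over 15 points, three replicates.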
# [4] = qHTS assay to identify small molecule agonists of the hypoxia (HIF-1) signaling pathway - cell viability counter screen (AID 1224844; calls by dose curve; note: nearly all actives have a fitted effect of over 50% in size; note: potency is the fitted concentration of half-maximal effect)
# Outline: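 Same wells as the HIF-1 reporter screen; ME-180 cells carrying HRE-bla, 17 hr treatment at 37C; CellTiter-Glo luminescence read after 30 min at room temperature.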
# [5] = qHTS assay to identify small molecule agonists of H2AX (AID 1224845; active = well fitted activation curve with a large enough effect in the signal ratio in the repeat runs, not every such curve was filed as active; the % refers to the signal ratio; note: potency is the fitted concentration of half-maximal effect)
# Outline: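 Phospho-H2AX Ser139 measured by HTRF (ex 320 nm; em 665 and 620 nm) after 24 hr antibody incubation. Compounds, 15 concentrations, 0.76% DMSO, were applied to CHO-K1 cells for 3hr at 37C before lysis.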
# [6] = qHTS assay to identify small molecule agonists of the hypoxia (HIF-1) signaling pathway (AID 1224846; active = well fitted activation curve with a large enough effect in the signal ratio in the repeat runs, not every such curve was filed as active; the % refers to the signal ratio)
# Outline: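 In ME-180 cells bearing an HRE-bla construct, 17 h treatment with DMSO-dissolved compounds at 37C was followed by CCF4-AM loading to quantify reporter induction.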
# [7] = qHTS assay to identify small molecule agonists of H2AX - cell viability counter screen (AID 1224847; calls by dose curve; note: nearly all actives have a fitted effect of over 30% in size; note: potency is the fitted concentration of half-maximal effect)
# Outline: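 Counter-screen for viability: CellTiter-Glo ATP luminescence read after 3 h compound treatment (15-point titration, 0.76% DMSO final) of CHO-K1 cells at 37C, with 30 min room-temperature reagent incubation.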
# [8] = qHTS RealTime-Glo MT Cell Viability Assay in HepG2 cells - 24 hour (AID 1224867); note: nearly all actives have a fitted effect of over 50% in size; note: potency is the fitted concentration of half-maximal effect
# Outline: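 HepG2 cells (600/well) were dispensed with RealTime-Glo reagents, incubated 5 h at 37 °C, then treated with compounds in DMSO for up to 40 h. Nonlytic NanoLuc luminescence reflecting viable cells was read at each stated time point.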
# [9] = qHTS RealTime-Glo MT Cell Viability Assay in HEK293 cells - 32 hour (AID 1224868); note: nearly all actives have a fitted effect of over 50% in size; note: potency is the fitted concentration of half-maximal effect
# Outline: (§1)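 HEK293 cells seeded with NanoLuc/prosubstrate reagent, rested 5 h at 37 C, then dosed and kept at 37 C up to 40 h. Nonlytic real-time luminescence from viable cells read at 0, 8, 16, 24, 32 and 40 h.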
# [10] = A CellTox Green Cytotoxicity Assay to monitor cytotoxicity in HEK293 cells - 0 hour (AID 1224869); note: nearly all actives have a fitted effect of over 50% in size
# Outline: (§2)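 Homogeneous no-lysis format: HEK293 cell suspension mixed with CellTox Green reagent, seeded, incubated 5 h at 37 C/5% CO2, then dosed by pintool with compound in DMSO.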
# [11] = qHTS RealTime-Glo MT Cell Viability Assay in HepG2 cells - 40 hour (AID 1224870); note: nearly all actives have a fitted effect of over 50% in size; note: potency is the fitted concentration of half-maximal effect
# Outline: (§3)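 Real-time viability: cells seeded at 600 per well together with NanoLuc and cell-permeant prosubstrate, compounds added after 5 h incubation. Luminescence tracked at 0, 8, 16, 24, 32 and 40 h of exposure.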
# [12] = qHTS assay to identify small molecule antagonists of the estrogen related receptor signaling pathway with the pleiotropic PPARgamma coactivator (PGC) from Tox21 10K library (AID 1224841; call rule not given here; note: potency is the fitted concentration of half-maximal effect)
# Outline: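 In the PGC/ERR line, DMSO solutions of test chemicals are pin-delivered to 2,000 cells/well six hours after dispensing. Following eighteen hours' incubation, One-Glo reagent is added and luminescence recorded.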
# [13] = qHTS assay to identify small molecule agonists of the estrogen related receptor signaling pathway with the pleiotropic PPARgamma coactivator (PGC) from Tox21 10K library (AID 1224842); note: nearly all actives have a fitted effect of over 15% in size; note: potency is the fitted concentration of half-maximal effect
# Outline: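 Luminescence from One-Glo (30 min, room temperature) measured after PGC/ERR cells had 18 h at 37 C with pinned compound (23 nL in DMSO). Cells had been seeded at 2,000 per well and pre-incubated 6 h.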
# [14] = qHTS assay to identify small molecule antagonists of the estrogen related receptor (ERR) signaling pathway from Tox21 library (AID 1224848); note: nearly all actives have a fitted effect of over 50% in size; note: potency is the fitted concentration of half-maximal effect
# Outline: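 ERR cell line, 2,000 cells/well. 6 h settle, then compound (DMSO) added; 18 h at 37 C; ONE-Glo luminescence after 30 min RT.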
# [15] = qHTS assay to identify small molecule agonists of the estrogen related receptor (ERR) signaling pathway from Tox21 library (AID 1224849; calls by dose curve; note: nearly all actives have a fitted effect of over 15% in size); conditions: ERR reporter cell line, ONE-Glo luciferase, 18 h; at 92.4 µM (top of the series) unless noted
# Outline: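 Reporter cells (ERR, NTP source) treated with Tox21 10K compounds 18 h, 37 C. Readout: ONE-Glo luminescence, 30 min RT.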
# [16] = A CellTox Green Cytotoxicity Assay to monitor cytotoxicity in HEK293 cells - 40 hour (AID 1224871); note: nearly all actives have a fitted effect of over 45% in size; note: potency is the fitted concentration of half-maximal effect
# Outline: as §2
# [17] = qHTS RealTime-Glo MT Cell Viability Assay in HEK293 cells - 16 hour (AID 1224872); note: nearly all actives have a fitted effect of over 50% in size; note: potency is the fitted concentration of half-maximal effect
# Outline: as §1
# [18] = target: Nuclear receptor subfamily 1 group I member 3 (Homo sapiens) (UniProt Q14994); test: qHTS assay to identify small molecule antagonists of the constitutive androstane receptor (CAR) signaling pathway (AID 1224838); note: nearly all actives have a fitted effect of over 40% in size; note: potency is the fitted concentration of half-maximal effect
# Outline: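 CITCO-stimulated (50 nM final) HepG2 cells stably transfected with hCAR and CYP2B6-2.2kb luciferase were exposed to compounds at 15 concentrations for 24 h at 37 C/5% CO2. A luciferase reagent was added and luminescence recorded after 30 min.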
# [19] = target: Nuclear receptor subfamily 1 group I member 3 (Homo sapiens) (UniProt Q14994); test: qHTS assay to identify small molecule agonists of the constitutive androstane receptor (CAR) signaling pathway (AID 1224839); note: nearly all actives have a fitted effect of over 15% in size; note: potency is the fitted concentration of half-maximal effect;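 for activation: HepG2 cells stably carrying human CAR and a CYP2B6 luciferase reporter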
# Outline: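 Luminescent ONE-Glo read-out after 24 hr, 37 C exposure of double-stable HepG2-CYP2B6-hCAR reporter cells to a 15-point compound series, in the presence of 0.75 uM PK11195 (final).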
# [20] = qHTS RealTime-Glo MT Cell Viability Assay in HepG2 cells - 8 hour (AID 1224873); note: nearly all actives have a fitted effect of over 55% in size; note: potency is the fitted concentration of half-maximal effect
# Outline: as §3
# Nuclear receptor subfamily 1 group I member 3 (Homo sapiens), sequence (Q14994 whole entry, looked up): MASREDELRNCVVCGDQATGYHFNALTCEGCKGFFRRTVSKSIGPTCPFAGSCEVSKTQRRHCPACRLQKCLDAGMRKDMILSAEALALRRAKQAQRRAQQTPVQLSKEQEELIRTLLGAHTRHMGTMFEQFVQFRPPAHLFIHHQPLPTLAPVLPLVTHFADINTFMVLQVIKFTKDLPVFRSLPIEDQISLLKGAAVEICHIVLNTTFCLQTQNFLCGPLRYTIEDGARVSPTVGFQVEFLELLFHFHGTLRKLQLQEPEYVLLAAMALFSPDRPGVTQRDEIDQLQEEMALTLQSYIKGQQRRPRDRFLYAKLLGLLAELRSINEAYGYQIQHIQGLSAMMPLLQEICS
# Thyrotropin receptor (Homo sapiens), sequence (P16473 whole entry, looked up): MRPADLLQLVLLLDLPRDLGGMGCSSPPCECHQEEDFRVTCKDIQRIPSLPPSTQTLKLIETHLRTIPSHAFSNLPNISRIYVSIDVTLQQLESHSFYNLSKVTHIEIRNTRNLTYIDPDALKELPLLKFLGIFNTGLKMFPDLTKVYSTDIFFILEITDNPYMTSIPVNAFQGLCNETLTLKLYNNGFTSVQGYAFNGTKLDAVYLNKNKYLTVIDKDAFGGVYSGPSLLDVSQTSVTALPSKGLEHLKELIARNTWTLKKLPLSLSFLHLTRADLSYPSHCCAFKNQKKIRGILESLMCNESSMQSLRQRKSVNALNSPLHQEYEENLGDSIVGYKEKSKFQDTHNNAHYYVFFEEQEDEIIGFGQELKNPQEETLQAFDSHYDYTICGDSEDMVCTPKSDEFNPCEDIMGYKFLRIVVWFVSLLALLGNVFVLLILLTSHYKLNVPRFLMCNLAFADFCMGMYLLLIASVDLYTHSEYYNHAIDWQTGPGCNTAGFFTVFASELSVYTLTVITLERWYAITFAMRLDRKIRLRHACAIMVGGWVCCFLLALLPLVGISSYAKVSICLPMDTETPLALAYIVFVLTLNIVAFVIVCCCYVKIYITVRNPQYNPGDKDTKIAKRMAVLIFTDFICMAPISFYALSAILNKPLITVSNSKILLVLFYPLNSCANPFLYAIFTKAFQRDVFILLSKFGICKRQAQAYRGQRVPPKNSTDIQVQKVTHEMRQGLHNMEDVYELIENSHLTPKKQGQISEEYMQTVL
Compound,Potency [1],Potency [2],Potency [3],Potency [4],Potency [5],outcome [6],Potency [7],Potency [8],Potency [9],Potency [10],Potency [11],Potency [12],Potency [13],Potency [14],"activity change, positive = activation [15]",Potency [16],Potency [17],Potency [18],Potency [19],Potency [20]
CCc1ccc(O)c(C(C)(C)C)c1,inactive,inactive,inactive,inactive,inactive,inactive,101 µM (active),inactive,inactive,inactive,inactive,–,–,–,–,–,–,–,–,–
Cn1cccc1,inactive,–,inactive,–,inactive,inactive,inactive,inactive,inactive,inactive,inactive,inactive,inactive,inactive,-4.51%,inactive,inactive,–,–,–
CCCCCCOc1ccc(O)cc1,–,inactive,inactive,54.9 µM (active),11.3 µM (active),–,113 µM (active),–,–,–,inactive,inactive,13.7 µM (active),inactive,–,19.5 µM (active),0.0617 µM (active),inactive,27.3 µM (active),–
O=Cc1ccc(F)cc1,inactive,inactive,inactive,inactive,inactive,inactive,inactive,inactive,inactive,inactive,inactive,–,–,–,–,inactive,inactive,–,–,inactive
Clc1nc2ccccc2s1,inactive,inactive,inactive,inactive,–,inactive,inactive,inactive,–,inactive,inactive,–,–,–,–,inactive,inactive,–,–,inactive
c1ccc(Sc2ccccc2)cc1,inactive,inactive,–,inactive,–,inactive,–,inactive,–,inactive,–,–,–,–,–,inactive,inactive,–,–,inactive
C=CC/C=C/C/C=C/C/C=C/C,–,inactive,inactive,inactive,inactive,inactive,–,inactive,inactive,inactive,inactive,inactive,inactive,inactive,3.56%,inactive,inactive,inactive,inactive,inactive
CC(C)(C)c1cc(/C=C2\SC(=N)NC2=O)cc(C(C)(C)C)c1O,inactive,61.1 µM (active),–,54.9 µM (active),–,–,–,–,–,inactive,–,–,inactive,48.6 µM (active),-57.9%,–,43.6 µM (active),–,–,–
O=C(Nc1ccc(Cl)c(Cl)c1)c1cc(Cl)cc(Cl)c1O,7.7 µM (active),4.33 µM (active),–,19.5 µM (active),–,–,10.1 µM (active),–,4.9 µM (active),inactive,12.3 µM (active),–,inactive,1.09 µM (active),-15.1%,49 µM (active),–,–,–,inactive
Clc1ccccc1CN1CCc2sccc2C1,inactive,inactive,–,–,–,–,–,inactive,–,inactive,inactive,–,–,–,–,inactive,–,–,–,inactive
CCC(C)c1ccccc1 (stereo unspecified),inactive,inactive,inactive,–,inactive,inactive,–,inactive,inactive,inactive,inactive,–,–,–,–,inactive,inactive,–,–,inactive
C/C=C/C(=O)Oc1c(CCCCCC(C)C)cc([N+](=O)[O-])cc1[N+](=O)[O-],–,27.3 µM (active),inactive,17.4 µM (active),–,–,50.5 µM (active),21.9 µM (active),15.5 µM (active),inactive,–,6.86 µM (active),inactive,6.11 µM (active),-62.8%,38.9 µM (active),–,30.6 µM (active),inactive,21.9 µM (active)
CCCCCCC(C)Nc1ccc(Nc2ccccc2)cc1 (stereo unspecified),inactive,–,inactive,–,–,–,–,–,24.5 µM (active),inactive,–,–,–,–,–,–,19.5 µM (active),–,–,–
